# Reference: the supplement of paper PMC8728848
# This excerpt belongs to a sample that is enriched for the strongest signals.
# What was measured:
# Assay in all cases: glycan array binding signal (z-score within array); higher = stronger binding
# Conditions in all cases: glycan notation: IUPAC condensed, linker removed
# [1] = target: Fuc(a1-2)Gal(b1-3)GalNAc(b1-3)Gal
# Outline: (§1)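 The binding signal is a Z-score computed within each array. Data were drawn from 3228 arrays in the Consortium for Functional Glycomics database, restricted to those with a known protein sequence. Scores were averaged over arrays of the same protein sequence at different concentrations or buffers, and over linkers, and negative values can be taken as non-binding.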
# [2] = target: Fuc(a1-2)Gal(b1-3)GlcNAc(b1-3)[Neu5Ac(a2-6)Gal(b1-4)GlcNAc(b1-6)]Gal(b1-4)Glc
# Outline: as §1
# [3] = target: Fuc(a1-2)[GalNAc(a1-3)]Gal(b1-3)GlcNAc(b1-2)Man(a1-3)[Fuc(a1-2)[GalNAc(a1-3)]Gal(b1-3)GlcNAc(b1-2)Man(a1-6)]Man(b1-4)GlcNAc(b1-4)GlcNAc
# Outline: as §1
# [4] = target: Fuc(a1-2)[GalNAc(a1-4)]Gal(b1-4)GlcNAc
# Outline: as §1
# [5] = target: Fuc(a1-3)[Gal(b1-4)]GlcNAc(b1-2)Man(a1-3)[Fuc(a1-3)[Gal(b1-4)]GlcNAc(b1-2)Man(a1-6)]Man(b1-4)GlcNAc(b1-4)[Fuc(a1-6)]GlcNAc
# Outline: as §1
# [6] = target: Fuc(a1-3)[Gal(b1-4)]GlcNAc(b1-3)GalNAc
# Outline: as §1
# Gal(a1-2)Gal = target: Gal(a1-2)Gal
# Outline: as §1
# Gal(a1-3)Gal(b1-3)GlcNAc = target: Gal(a1-3)Gal(b1-3)GlcNAc
# Outline: as §1
# [7] = target: Gal(a1-3)Gal(b1-3)[Fuc(a1-4)]GlcNAc(b1-2)Man(a1-3)[Gal(a1-3)Gal(b1-3)[Fuc(a1-4)]GlcNAc(b1-2)Man(a1-6)]Man(b1-4)GlcNAc(b1-4)GlcNAc
# Outline: as §1
# [8] = target: Gal(a1-3)Gal(b1-4)GlcNAc(b1-2)Man
# Outline: as §1
# [9] = target: Gal(a1-3)[Gal(a1-4)]Gal(b1-4)GlcNAc
# Outline: as §1
# Gal(b1-2)Gal = target: Gal(b1-2)Gal
# Outline: as §1
# Gal(b1-3)Gal = target: Gal(b1-3)Gal
# Outline: as §1
# [10] = target: Gal(b1-3)GlcNAc(b1-2)Man(a1-3)[GlcNAc(b1-4)][Gal(b1-3)GlcNAc(b1-2)Man(a1-6)]Man(b1-4)GlcNAc(b1-4)GlcNAc
# Outline: as §1
# [11] = target: Gal(b1-3)GlcNAc(b1-3)Gal(b1-4)[Fuc(a1-3)]GlcNAc
# Outline: as §1
# [12] = target: Gal(b1-3)[Fuc(a1-4)]GlcNAc(b1-2)Man
# Outline: as §1
# [13] = target: Gal(b1-3)[Fuc(a1-4)]GlcNAc(b1-2)Man(a1-3)[Gal(b1-3)[Fuc(a1-4)]GlcNAc(b1-2)Man(a1-6)]Man(b1-4)GlcNAc(b1-4)[Fuc(a1-6)]GlcNAc
# Outline: as §1
# Gal(b1-4)Gal = target: Gal(b1-4)Gal
# Outline: as §1
# [14] = target: Gal(b1-4)GlcNAc(b1-3)Gal(b1-4)GlcNAc(b1-3)Gal(b1-4)GlcNAc
# Outline: as §1
# [15] = target: Gal(b1-4)GlcNAc(b1-3)Gal(b1-4)GlcNAc(b1-3)Gal(b1-4)GlcNAc(b1-3)Gal(b1-4)GlcNAc(b1-2)Man(a1-3)[Gal(b1-4)GlcNAc(b1-3)Gal(b1-4)GlcNAc(b1-3)Gal(b1-4)GlcNAc(b1-3)Gal(b1-4)GlcNAc(b1-2)Man(a1-6)]Man(b1-4)GlcNAc(b1-4)[Fuc(a1-6)]GlcNAc
# Outline: as §1
# [16] = target: Gal(b1-4)GlcNAc(b1-3)Gal(b1-4)GlcNAc(b1-3)[Gal(b1-4)GlcNAc(b1-3)Gal(b1-4)GlcNAc(b1-6)]GalNAc
# Outline: as §1
# [17] = target: Gal(b1-4)GlcNAc(b1-3)Gal(b1-4)[Fuc(a1-3)]GlcNAc(b1-3)Gal(b1-4)[Fuc(a1-3)]GlcNAc
# Outline: as §1
# Gal3S(b1-4)Glc = target: Gal3S(b1-4)Glc
# Outline: as §1
# [18] = target: Gal3S(b1-4)[Fuc(a1-3)]GlcNAc6S
# Outline: as §1
# Gal3S6S(b1-4)GlcNAc = target: Gal3S6S(b1-4)GlcNAc
# Outline: as §1
# Gal4S6S(b1-4)GlcNAc = target: Gal4S6S(b1-4)GlcNAc
# Outline: as §1
# Gal6S(b1-4)GlcNAc6S = target: Gal6S(b1-4)GlcNAc6S
# Outline: as §1
# [19] = target: GalNAc(a1-3)GalNAc(b1-3)Gal(a1-4)Gal(b1-4)GlcNAc
# Outline: as §1
# GalNAc(b1-4)GlcNAc6S = target: GalNAc(b1-4)GlcNAc6S
# Outline: as §1
# GlcA(b1-6)Gal = target: GlcA(b1-6)Gal
# Outline: as §1
binder,measurement,setting,value
Arath Fbox LD (Arabidopsis thaliana) (protein) EFSVWLEKASGKRCLMLSAMNLSIIWGDNPQYWQWIPIPESRFEKVAKLRDVCWFEIRGRTNTRVLSPRTRYSAYIVFKGVDKCYGFQNVAIEAAVGVVGQEPSRRLICFSEAIRRGRRNVVKPKQREDGWMEIELGEFFNDGGIMDNDEIEMSALETKQLNRKCGLIIQGIEIRPAKILAAASFLEQKLISEEDLNSAVDHHHHHH,glycan array binding signal (z-score),[1],-0.344
same,glycan array binding signal (z-score),[2],-0.52
same,glycan array binding signal (z-score),[3],-0.597
same,glycan array binding signal (z-score),[4],0.47
same,glycan array binding signal (z-score),[5],2.04
same,glycan array binding signal (z-score),[6],-0.455
same,glycan array binding signal (z-score),Gal(a1-2)Gal,-0.171
same,glycan array binding signal (z-score),Gal(a1-3)Gal(b1-3)GlcNAc,9.37
same,glycan array binding signal (z-score),[7],2.84
same,glycan array binding signal (z-score),[8],-0.233
same,glycan array binding signal (z-score),[9],1.55
same,glycan array binding signal (z-score),Gal(b1-2)Gal,2.67
same,glycan array binding signal (z-score),Gal(b1-3)Gal,-0.517
same,glycan array binding signal (z-score),[10],-0.473
same,glycan array binding signal (z-score),[11],-0.574
same,glycan array binding signal (z-score),[12],4.02
same,glycan array binding signal (z-score),[13],2.55
same,glycan array binding signal (z-score),Gal(b1-4)Gal,1.31
same,glycan array binding signal (z-score),[14],0.403
same,glycan array binding signal (z-score),[15],-0.558
same,glycan array binding signal (z-score),[16],-0.532
same,glycan array binding signal (z-score),[17],-0.413
same,glycan array binding signal (z-score),Gal3S(b1-4)Glc,4.4
same,glycan array binding signal (z-score),[18],3.79
same,glycan array binding signal (z-score),Gal3S6S(b1-4)GlcNAc,2.51
same,glycan array binding signal (z-score),Gal4S6S(b1-4)GlcNAc,-0.39
same,glycan array binding signal (z-score),Gal6S(b1-4)GlcNAc6S,0.739
same,glycan array binding signal (z-score),[19],-0.368
same,glycan array binding signal (z-score),GalNAc(b1-4)GlcNAc6S,-0.574
same,glycan array binding signal (z-score),GlcA(b1-6)Gal,1.15
